Luc counter – Counterscreen for Luciferase (Kinase-Glo TM) Inhibition; Luciferin 4-monooxygenase (Photuris pensylvanica), Q27757; Kinase-Glo luciferase, ATP luminescence, 8 min; Potency, µM (series often up to 38.3 µM), inactives show at the highest dose activity change, negative = inhibition, actives largely listed as inhibitors; AID 1379, 2008; 0.28% of 200,000 active; note: % is set by controls: 0 for no effect and ±100 for the full control effect; nearly all actives have a fitted effect of over 60% in size
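Light output from Kinase-Glo luciferase with luciferin and 10 uM ATP in 50 mM imidazole pH 7.2, KCl, MgCl2, Tween 20, BSA; compound pin-delivered, 8-min ambient incubation, then luminescence read.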
Rab9 prom act – qHTS Assay for Rab9 Promoter Activators | 2.8% of 320,000 active | Potency, µM (highest dose often 9.22 µM), inactives show top-dose activation, negative = inhibition, hits mostly activators | Huh7 Rab9 promoter-luciferase reporter, luminescence, 24 h; note: % of control where 0% means no effect; nearly all actives have a fitted effect of over 60% in size
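Measured in stably transfected Huh7 cells bearing a Rab9 promoter–luciferase construct: 24 h compound treatment at 37 °C, followed by luminescence detection.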
NPC1 promoter act – qHTS Assay for NPC1 Promoter Activators; Huh7 NPC1 promoter luciferase reporter, 24 h; Potency, µM (titrated, usually from 9.22 µM), for the others: at the highest dose activation, usual class: activators; 2.4% of 320,000 active; AID 485313, 2010; note: % of control where 0% means no effect; nearly all actives have a fitted effect of over 60% in size
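Stable NPC1-promoter luciferase Huh7 line; cpd (DMSO) 24 h, 37 °C, 5% CO2; Amplite luciferase reagent 10 min RT; luminescence readout. qHTS format.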
FLuc modulator – qHTS profiling assay for firefly luciferase inhibitor/activator using purifed enzyme and Km concentrations of substrates (counterscreen for miR-21 project). Luciferin 4-monooxygenase (Photinus pyralis), P08659. purified FLuc, Km substrates, luminescence inhibition. Potency, µM (highest dose often 57.5 µM), for the others: top-dose activity change, negative = inhibition, most hits filed as inhibitors. 6.9% of 360,000 active;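 note: plate controls were vehicle for no effect and reference inhibitor for full effect; nearly all actives have a fitted effect of over 55% in size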
Target sequence (P08659 whole entry, looked up): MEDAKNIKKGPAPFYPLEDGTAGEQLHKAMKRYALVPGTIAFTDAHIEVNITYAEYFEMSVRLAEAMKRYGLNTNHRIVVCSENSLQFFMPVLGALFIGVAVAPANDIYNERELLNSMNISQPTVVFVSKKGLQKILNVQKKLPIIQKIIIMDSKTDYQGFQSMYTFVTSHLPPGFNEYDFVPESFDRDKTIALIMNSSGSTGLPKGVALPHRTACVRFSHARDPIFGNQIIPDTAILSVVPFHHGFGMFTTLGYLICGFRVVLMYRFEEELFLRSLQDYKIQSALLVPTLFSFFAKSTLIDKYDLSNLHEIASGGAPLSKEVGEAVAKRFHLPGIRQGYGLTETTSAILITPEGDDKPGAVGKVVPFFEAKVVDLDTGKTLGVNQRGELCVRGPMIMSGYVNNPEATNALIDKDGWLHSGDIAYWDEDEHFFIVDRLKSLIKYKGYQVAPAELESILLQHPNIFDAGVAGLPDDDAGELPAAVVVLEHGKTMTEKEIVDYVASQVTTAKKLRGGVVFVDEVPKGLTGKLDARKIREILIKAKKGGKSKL
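Biochemical qHTS of compounds, final roughly 60 µM downward over six points, against 10 nM purified firefly luciferase using Km concentrations of substrates (10 uM D-luciferin, 10 uM ATP) in Tris acetate pH 7.5 buffer; luminescence output.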
SMN2 splice up – qHTS Assay for Enhancers of SMN2 Splice Variant Expression; HEK293 SMN2-luciferase splicing reporter, luminescence, 30-36 h; Potency, µM (doses to about 46.1 µM), without a hit: top-dose activity change, positive = activation, most hits filed as activators; 2.8% of 210,000 active; note: % of control where 0% means no effect; nearly all actives have a fitted effect of over 55% in size
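HEK293 cells carry an SMN2 minigene-luciferase reporter in which exon 7 inclusion puts luciferase in frame. Cells were seeded at 2000 cells/well, attached for 10-12 hours, then exposed to compounds for 30-36 hours at 37C before ONE-Glo luminescence.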
ELG1 genotox – qHTS screen for small molecules that induce genotoxicity in human embryonic kidney (HEK293T) cells expressing luciferase-tagged ELG1; HEK293T ELG1-luciferase reporter, luminescence, 16 h; 1.3% of 330,000 active; Potency, µM (top dose mostly 46 µM), without a hit: top-dose activity change, positive = activation, most hits filed as activators; note: % of control where 0% means no effect; nearly all actives have a fitted effect of over 60% in size
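HEK293T cells expressing luciferase-tagged ELG1 were exposed to compound or DMSO vehicle for 16 hr at 37 °C and 5% CO2. Luciferase activity was then measured with ONE-Glo after 30 min at room temperature.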
* = called active by the depositor; ? = inconclusive; . = no result given; [ ] = dose if it differs, or a comment. Hits are enriched below; roughly 7.3% of the tested compounds scored in any of these assays. Calls come from the whole dose curve; as a rule, active = well fitted curve in the direction sought with a large enough effect; inconclusive = small, poorly fitted or top-dose-only effect, or another doubt; inactive = no such curve, though single readings can be large; an effect the other way counts as inactive or inconclusive. Potency is the fitted concentration of half-maximal effect.

SMILES	Luc counter	Rab9 prom act	NPC1 promoter act	FLuc modulator	SMN2 splice up	ELG1 genotox
Cc1ccc(-c2nn(-c3ccccc3)cc2C(=O)O)o1	-2%	19%	1%	?	2%	6%
CC(=O)NC(c1cc(F)c2cccnc2c1O)C(C)C (stereo not given)	.	-27%	-2%	1%	.	.
COc1ccc2oc(C(=O)OCC(=O)N3C(C)CCCC3C)c(C)c2c1 (stereo not given)	.	2%	-1%	?	.	4%
O=C(Oc1ccccc1/C=C\C(=O)c1cc2ccccc2o1)c1ccccc1	-1%	3.2µM*	4µM*	17µM*	?	?
COc1cccc(C=Nc2ccc3c(c2)CCC3)c1O	.	-1%	-5%	2.7µM*	.	6%
CSc1ccc(Cc2ccc(Cl)cc2Cl)nn1	1%	?	28%	17µM*	-11%	12%
CCOc1cc(/C=N/Nc2cccc(C(=O)O)c2)ccc1OCC(=O)N1CCCCC1	7%	4.5µM*	4µM*	21µM*	11µM*	?
COc1c(Cl)cc(C(=O)N(Cc2ccc(C)o2)C2CCS(=O)(=O)C2)cc1Cl (stereo not given)	.	.	.	-4%	-13%	.
C=C1c2ccccc2O[C@H](C(=O)OCC)[C@@H]1C1CCCCC1 (tested in a mixture with another compound)	-9%[39.9 µM]	.	.	.	.	.
CCOC(=O)c1[nH]c(C)c(C(=O)OC)c1C	.	-1%	10%	?	.	15%
COc1cccc(CNC(=O)c2oc3ccc4c(c3c2C)C(=O)CC(C)(C)O4)c1OC	.	.	.	3.4µM*	6%	.
CNC(=O)c1ccc(OC2CSC2)cc1	0%	.	.	1%	2%	.
O=C(Nc1ncccc1Cl)c1ccc2c(c1)OCCO2	?	2.5µM*	3.2µM*	13µM*	10µM*	5.2µM*
Cc1cc(=O)n2[nH]c(-c3ccccc3)cc2n1	-6%	.	.	?	18%	.
CC(=O)c1sc(-c2ccccc2)cc1N	.	12%	-5%	?	.	10%
Cc1ccc(/C=N/NC(=O)c2ccncc2)cc1	.	6%	-1%	?	.	-5%
O=C(/C=C/Sc1ccc(C(F)(F)F)cn1)c1ccccc1	.	-38%	-14%	0.54µM*	.	6%
c1cncc(-c2nc3cc4ccccc4cc3[nH]2)c1	?	1.6µM*	?	0.6µM*	4µM*	?
O=C(Nc1nc(-c2ccc(Cl)cc2)cs1)C1=COCCO1	.	16%	?	24µM*	.	7%
N#Cc1c(N)nc(N)nc1Nc1ccc(Br)cc1	.	1.4µM*	1.3µM*	6µM*	.	9.2µM*
O=C(Nc1ccc(Cl)c(Cl)c1)N1CCC(N2CCCCC2)CC1	-4%	-3%	-4%	2%	-1%	3%
N#CNC(N)=Nc1ccc(Cl)cc1	-9%[7.66 µM]	.	.	.	-14%[9.22 µM]	.
Cc1cccc(/C=C/c2ccccc2)n1	?	11µM*	13µM*	.	?	.
O=C(CNC(=O)C1CCCCC1)Nc1ccc(Cl)cc1	4%	3%	15%	-5%	11µM*	?
COc1ccccc1CN1CCCC2(CCNCC2)C1	-7%	.	.	.	-3%	.
COc1cc(/C=C2\SC(=S)N(CC(=O)O)C2=O)ccc1OS(=O)(=O)c1ccc(C)cc1	.	-13%	6%	-16%	.	1%
O=c1c2cc([N+](=O)[O-])cc([N+](=O)[O-])c2[nH]n1-c1ccccc1	.	1%	-5%	11µM*	.	-6%

Screens as filed in PubChem BioAssay.
